Shown are actives, neighbours in structure and some others; about 6.1% of the full set was active somewhere.
VP16 counter – inhibits Gal4-VP16 luciferase reporter, ROR gamma counter-screen; AID 2546; 310,000 compounds, 3.5% hits; Potency, µM (top dose mostly 53.6 µM), usual class: inhibitors; Drosophila S2 Gal4-VP16 UAS-luciferase, luminescence, 20 h;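 note: Gal4-VP16 expression switched on by copper sulfate through the metallothionein promoter; nearly all actives have a fitted effect of over 50% in size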
ATXN2 expr inh – inhibitors of ATXN2 expression; HEK-293 ATXN2-luciferase reporter, luminescence, 24 h; AID 1745845; Potency, µM (top dose mostly 57 µM), most hits filed as inhibitors; 360,000 compounds, 0.72% hits; note: nearly all actives have a fitted effect of over 55% in size
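ATXN2-luciferase reporter cells (luciferase flanked by upstream and downstream ATXN2 gene portions) were treated 24 h at 37 °C with compounds at up to 57 uM. SteadyGlo luminescence gave expression; GF-AFC fluorescence gave viability.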
TGFb SMAD3 inh – blocks TGF-b signaling. HepG2 CAGA-GFP TGF-b/SMAD3 reporter, GFP fluorescence, 18 h; TGF-beta stimulated, 500 pg/mL final. Potency, µM (doses to about 46.1 µM), usual class: inhibitors. 410,000 compounds, 1.2% hits; note: nearly all actives have a fitted effect of over 65% in size
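Per well, imaged GFP fluorescence of HEPG2 CAGA-GFP cells gives the signal; cells get compound, then TGF-beta (500 pg/mL final), 18 h at 37 degrees C; %Activity versus -TGF-beta and +DMSO controls.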
S2 tox – viability counter-screen for ATXN expression inhibitors; S2 cells (HEK-293 line with an ATXN2-luciferase reporter) viability, CellTiter-Fluor protease fluorescence, 24 h; Potency, µM (doses to about 56.7 µM), most hits filed as cytotoxic; 400,000 compounds, 0.49% hits; note: nearly all actives have a fitted effect of over 40% in size
HepG2 tox – kills HepG2 cells in TGF-b inhibitor counter-screen | 410,000 compounds, 0.76% hits | Potency, µM (highest dose often 46.1 µM), usual class: cytotoxic | HepG2 CAGA-GFP viability, ATP luminescence, 18 h
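HepG2 CAGA-GFP cells (1000/well, DMEM with 1% FBS) received compound, then TGF-beta at 500 pg/mL final, and were incubated 18 hours at 37 degrees C. Viability was read by CellTiter-Glo luminescence. Media-only wells were set as complete cell-killing and DMSO as no toxicity.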
RORgamma inh – ROR gamma (mouse) transcription inhibition; P51450; Drosophila S2 Gal4-RORgamma UAS-luciferase reporter, 20 h; Potency, µM (doses to about 53.6 µM), hits mostly inhibitors; 310,000 compounds, 5.4% hits; note: nearly all actives have a fitted effect of over 60% in size
Target sequence (P51450 whole entry, looked up, the tested form may be a part): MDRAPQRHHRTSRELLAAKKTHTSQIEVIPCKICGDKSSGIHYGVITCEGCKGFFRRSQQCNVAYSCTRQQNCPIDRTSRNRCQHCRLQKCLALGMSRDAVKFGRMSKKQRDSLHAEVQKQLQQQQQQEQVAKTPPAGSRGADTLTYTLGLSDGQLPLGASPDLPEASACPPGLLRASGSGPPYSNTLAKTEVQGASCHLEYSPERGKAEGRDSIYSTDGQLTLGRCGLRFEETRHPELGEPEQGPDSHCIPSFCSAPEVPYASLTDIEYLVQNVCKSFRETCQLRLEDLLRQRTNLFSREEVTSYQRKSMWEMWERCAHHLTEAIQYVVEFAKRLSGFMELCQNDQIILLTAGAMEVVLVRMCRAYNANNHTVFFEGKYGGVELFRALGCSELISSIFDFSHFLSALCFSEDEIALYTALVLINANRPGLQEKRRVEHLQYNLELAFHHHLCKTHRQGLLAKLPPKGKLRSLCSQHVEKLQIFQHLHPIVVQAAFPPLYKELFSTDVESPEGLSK
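Stable Schneider cell line, Gal4 DNA-binding domain fused to ROR gamma, UAS-luciferase. Cmpd 1 hr RT → CuSO4 700 uM final → 20 hr RT → luciferase reagent 10 min → luminescence.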
Hits are given with their value; i = inactive; ? = inconclusive; nt = no result given; [ ] = another dose, or the depositor's remark. Calls come from the whole dose curve; as a rule, active = well fitted curve in the direction sought with a large enough effect; inconclusive = small, poorly fitted or top-dose-only effect, or another doubt; inactive = no such curve, though single readings can be large; an effect the other way counts as inactive or inconclusive.

SMILES	VP16 counter	ATXN2 expr inh	TGFb SMAD3 inh	S2 tox	HepG2 tox	RORgamma inh
Cc1cc(C)c2c(=O)n(CC(=O)Nc3cccc(Cl)c3C)sc2n1	3.2µM	i	?	i	i	?
CSc1n[nH]c(=O)n1-c1cccc(Cl)c1	i	i	i	i	i	i
Cc1ccc(NC(=O)c2cnn(-c3ccccc3)c2C)cc1C	?	i	i	i	i	5.01µM
CCOC(=O)C1=C(Cc2ccc(F)cc2)C(=O)c2ccccc2C1=O	i	?	i	?	i	14.1µM
CCCCOc1ccc(N=Cc2cccs2)cc1	i	i	i	i	i	i
COc1ccc(-c2sc3ccc(N4CCOCC4)cc3c2C#CCO)cc1	nt	28.2µM	?	?	i	nt
COc1ccc(/C=N/NC(N)=S)cc1OC(=O)c1cccc2ccccc12	5.01µM	i	i	i	i	2.51µM
Brc1csc(/C=N/Nc2nc3ccccc3s2)c1	1.3µM	i	i	i	i	0.56µM
Cc1cc(Cl)cc(C)c1OCCOCCNCc1ccccc1	i	nt	?	?	14µM	i[1.91 µM]
COc1cccc(OC)c1OCCCOc1cccc2cccnc12	?	i	i	i	i	?
O=C(NCCc1ccc(Cl)cc1)c1ccc(CSCc2cccc(Cl)c2)o1	nt	?	?	?	i	nt
CCCOc1ccc([N+](=O)[O-])cc1C1NC(=S)NC(c2ccccc2)=C1C(=O)OCC (stereo not given)	20µM	i	i	?	i	6.3µM
O=C(OC(C(=O)N1CCOCC1)c1ccccc1)c1c2c(nc3ccccc13)CCCC2 (stereo not given)	nt	nt	i	nt	i	nt
COc1cc(CN2C(=S)NC(C)(C)CC2(C)O)cc(OC)c1 (stereo not given)	11µM	i	i	i	i	3.5µM
C[C@H](NCCC(c1ccccc1)c1ccccc1)c1ccccc1	i	nt	nt	?	nt	i
CN(C)c1ncc2nc(-c3ccccc3)c(=O)n(Cc3cccs3)c2n1	i	nt	nt	nt	nt	i
Cc1ccc(Nc2nc(-c3ccc(F)cc3)cs2)nc1	?	nt	i	i	i	i
O=C1/C(=C/c2ccc(N3CCOCC3)o2)SC(=Nc2ccccc2)N1CCc1c[nH]c2ccccc12	5µM	18µM	i	?	13µM	3.2µM
Oc1ccccc1CNCC12CC3CC(CC(C3)C1)C2	i	i	i	i	i	i
COc1ccccc1CNC(=O)[C@@H](NC(=O)C1CCN(C(=O)[C@@H]2CCCN2C(=O)OC(C)(C)C)CC1)C(C)C	i	i	i	i	i	7.9µM
Cc1ccc(-c2csc(N3CCC[C@@H]3C(=O)NCCn3c(C(F)(F)F)nc4ccccc43)n2)cc1	i	?	?	?	i	i
CCc1ccc(NC(=O)CSc2nc(-c3ccccc3)no2)cc1	nt	nt	?	nt	i	nt
COCC(=O)Nc1cc(C(=O)N2CCc3c(Cl)cccc3C2)c2c(c1)nc(-c1ccncc1)n2C	nt	nt	nt	i	nt	nt
O=c1[nH]cc(-c2ccc(Br)cc2)n1Cc1ccccc1	i	nt	i	i	i	i
COc1cc(=O)n2c(c1C(=O)N(C)Cc1nonc1C)CCN(Cc1ccccc1Cl)CC2	nt	nt	nt	i	nt	nt
SMILES	VP16 counter	ATXN2 expr inh	TGFb SMAD3 inh	S2 tox	HepG2 tox	RORgamma inh
CCOc1ccc(NC(=O)C(C)Sc2nnc3cc(C)c4ccccc4n23)cc1 (stereo not given)	nt	nt	i	nt	i	nt
O=C(COc1ccc(C(=O)c2ccccc2)cc1)NC1CCCCCC1	?	i	?	i	i	?
Cc1ccc(C(=O)Cn2c3c(sc2=N)CCCC3)cc1	?	nt	nt	nt	nt	0.79µM
Oc1ccc(-c2n[nH]c(=S)n2Cc2ccccc2)cc1	nt	i	i	i	i	i[0.365 µM]
Cc1cc2cc(CNC(=S)NC3CCCCC3)ccc2[nH]1	?	nt	?	?	i	14.1µM
CC1Cc2cc(S(=O)(=O)CCC(=O)Nc3cccc(F)c3)ccc2N1C(=O)C1CC1 (stereo not given)	nt	nt	i	nt	i	nt
Cc1cc(C)c2ccccc2n1	nt	nt	i	nt	i	nt
COc1ccc(S(=O)(=O)N/N=C\c2ccc3c(c2)OCO3)c(OC)c1	11.2µM	i	i	?	i	?
COc1cccc(C(=O)CSc2nccn2C)c1	?	i	i	i	i	10µM
Cc1nn(CCc2n[nH]c(=S)n2-c2ccc(F)cc2)c(C)c1[N+](=O)[O-]	i	i	i	i	i	?
Cc1ccccc1NC1=C/C(=N\S(=O)(=O)c2ccc(C(=O)O)cc2)c2ccccc2C1=O	?	8.9µM	?	10µM	18µM	?
O=C(NC(=S)Nc1ccc2oc(=O)ccc2c1)c1cccc(F)c1	i	i	i	i	i	6.3µM
CCn1c(SCC(=O)c2ccc(C)cc2)nnc1-c1ccoc1C	16µM	i	i	i	i	?
COc1ccc(NC(=S)NC2CCCCCC2)c(OC)c1	7.1µM	i	?	i	i	3.2µM
O=C1C=CC(=O)C2=C1C1c3ccccc3C2c2ccccc21	?	nt	nt	nt	nt	10µM
CCOC(=O)c1ccc(N2C(=O)CC(Sc3ncccn3)C2=O)cc1 (stereo not given)	?	nt	i	i	i	?
O=CC(=O)c1ccc(Br)cc1	nt	nt	i	nt	i	nt
COc1ccc(CCNC(=O)C2CCN(c3nc4ccccc4nc3C(F)(F)F)CC2)cc1OC	nt	i	i	i	i	nt
Cc1ccc(C)c(-c2nc3cc(N)ccc3o2)c1	i	i	i	i	i	i
COc1cc(Cl)c(NC(=O)c2cc3ccccn3n2)c(OC)c1	nt	i	i	i	i	nt
Cc1[nH]nc2nc(SCC(=O)NC3CCCCC3)n(-c3ccc(Br)cc3)c(=N)c12	?	13µM	i	20µM	i	?
Cc1cccnc1NC(=S)NCc1ccco1	?	i	i	i	i	2µM
C=CCn1c(COc2ccccc2)nnc1SC(C)C(=O)N/N=C/c1cc(Cl)ccc1O (stereo not given)	?	14µM	i	i	i	13µM
COCOc1ccc(Br)cc1C(=O)/C=C\c1ccc2c(c1)OCO2	i[10 µM]	nt	nt	nt	nt	i[10 µM]
CCc1ccc(Nc2n[n+](-c3ccccc3)c(-c3cc(OC)c(OC)cc3Br)s2)cc1	i	i	i	i	i	10µM
SMILES	VP16 counter	ATXN2 expr inh	TGFb SMAD3 inh	S2 tox	HepG2 tox	RORgamma inh
CN1CCN(C(=O)c2ccc3c(=O)n(Cc4ccc(Cl)cc4)c(=S)[nH]c3c2)CC1	?	i	i	i	i	7.08µM
Clc1cnc(N/N=C/c2cccs2)c(Cl)c1	?	i	i	i	i	7.9µM
CCOC(=O)c1c(C)oc2c1c1c(c3ccccc32)OCN(Cc2cccnc2)C1	7.94µM	i	i	i	i	1.78µM
COCCNC(=O)c1c(C)oc2nc(C)nc(N3CCOCC3)c12	nt	nt	i	nt	i	nt
CCOc1ccc(CNC(=S)N/N=C/c2ccc(OC)c(OC)c2)cc1	10µM	i	?	i	i	11µM
CC(=O)c1ccccc1OCC(O)CN1CCN(CCN2C(=O)c3cccc4cccc(c34)C2=O)CC1 (stereo not given)	?	?	?	i	i	i
